This is an account of results in PubChem BioAssay.

A number with no mark means an inactive call. The rule behind the calls is not given here.

In this test the target is Pantothenate synthetase (Mycobacterium tuberculosis (strain ATCC 25618 / H37Rv)) (UniProt P9WIL5). The experiment in a line: Coupled enzyme confirmation of inhibitors against recombinant Mtb PanC (AID 375).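 Note: 0% = full reaction with vehicle and 100% = no enzyme background.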 The settings on record: coupled enzyme assay; at 10 µM, hits give high values.
Pantothenate synthetase (Mycobacterium tuberculosis (strain ATCC 25618 / H37Rv)), sequence (P9WIL5 whole entry, looked up): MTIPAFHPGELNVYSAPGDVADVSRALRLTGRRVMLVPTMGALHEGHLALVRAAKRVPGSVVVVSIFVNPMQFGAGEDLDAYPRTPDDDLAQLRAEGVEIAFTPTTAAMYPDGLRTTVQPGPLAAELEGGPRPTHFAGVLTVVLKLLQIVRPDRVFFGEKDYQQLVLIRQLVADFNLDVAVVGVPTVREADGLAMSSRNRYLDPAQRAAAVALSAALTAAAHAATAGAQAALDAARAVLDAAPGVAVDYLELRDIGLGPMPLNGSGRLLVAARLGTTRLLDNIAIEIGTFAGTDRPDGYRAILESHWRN
For the molecule `CCOc1ccc(NS(=O)(=O)c2cc(Cl)ccc2OC)cc1`, the inhibition is 4%.

For the molecule `COC(=O)C1=C(C)N(Cc2ccco2)C(=O)C1`, the inhibition is 0%.

Consider `C=CCNC(=O)C1CC(=O)N(c2ccc(OCC(=O)Nc3ccc(OC)cc3)cc2)C1` (stereo not given), for which the inhibition is 0%.

For the molecule `CCCC(NC(=O)c1ccccc1)c1nc2ccccc2n1Cc1ccc(C(=O)OC)o1` (stereo not given), the inhibition is 0%. The figure for `CC(C)n1c(NCc2c[nH]c3ccccc23)nc2ccccc21` is 0%. In the case of `O=C(O)CSC1CC(=O)N(c2ccc(Cl)c(Cl)c2)C1=O` (stereo not given), the inhibition is 0%. The value for `CCN(CC)S(=O)(=O)N1CCC(C(=O)NC2CCCc3ccccc32)CC1` (stereo not given) was 0%. The value for `O=C(OCC(=O)N1CCCC1)c1cncc(Br)c1` was 1%. The figure for `CCOC(=O)c1cc(C(C)(C)C)oc1CN` is 0%; for `N#Cc1c(N)nc2c(c1-c1ccncc1)CCCCC2` it is 8%. Turning to `CCOc1ccccc1NC(=O)C1CCCN(C(=O)NCc2ccccc2)C1` (stereo not given), the inhibition was 8%. `CC(=O)Nc1ccc(S(=O)(=O)NCc2csc(-c3cccnc3)n2)cc1`: the inhibition was 0%. The value for `COc1cccc(CN2CCN(C(=O)c3ccco3)CC2)c1OC` was 3%; that for `COc1ccc(-n2c(Cc3cccn3C)nnc2SCC(N)=O)cc1` was 0%; that for `O=c1oc2c3c4c(cc2cc1-c1nc2ccccc2[nH]1)CCCN4CCC3` was 4%. Consider `O=C(Nc1ccon1)c1cccc(S(=O)(=O)N2CCCC2)c1`, for which the inhibition is 2%. The value for `COC(=O)c1ccc(NC(=O)CN2CCN(c3ccc(Cl)cc3)CC2)cc1` was 1%; that for `COc1ccc(CCNC(=O)c2ccncc2)cc1OC` was 4%. The value for `COc1cccc(N2C(=O)N(c3ccccc3Cl)C3CS(=O)(=O)CC32)c1` (stereo not given) was 3%; that for `COC(=O)c1ccccc1NC(=O)CSc1nnnn1C1CCCCC1` was 6%.

Turning to `O=C(O)C1CCCN1C(=O)Nc1ccc(F)cc1` (stereo not given), the inhibition is 2%.

`Cc1ccc(S(=O)(=O)NC(C(=O)OCC(=O)NC2CCS(=O)(=O)C2)C(C)C)cc1` (stereo not given): the inhibition is 0%. The figure for `O=C(C1CCCCC1)N1CCC(c2nc3c(nnn3Cc3c(F)cccc3Cl)c(=O)[nH]2)CC1` is 0%.

For `COc1ccc(OC)c(Nc2cc(-c3ccccc3)nc(N)n2)c1`, the inhibition was 1%. The value for `CCn1cc(C(=O)NCc2ccccc2OC)c(=O)c2cc(S(=O)(=O)N(C)C)ccc21` was 0%. The figure for `COc1ccc(N(CC(=O)NC2CCCC2)C(=O)Cn2nnc(-c3ccc(C)cc3)n2)cc1` is 0%; for `C=CCn1c(SCc2ccc3nonc3c2)nnc1-c1cccs1` it is 7%. The figure for `Cc1ccc2c(c1C)NC(C)CC2C` (stereo not given) is 0%.

In the case of `N#Cc1nc(COc2ccccc2)oc1NCCCn1ccnc1`, the inhibition is 0%.

On to `O=C(c1ccccc1)N1CCCCC(Sc2nnnn2-c2ccccc2)C1=O` (stereo not given), for which the inhibition was 0%.

As for `COCCNC(=O)C(c1cccc(OC)c1)N(Cc1cccs1)C(=O)Cn1nnc2ccccc21` (stereo not given), the inhibition is 0%. The value for `Fc1ccc(-c2csc3nnc(SCc4cccnc4)n23)cc1` was 0%; that for `CCCC(C)C1C(C#N)=C(N)Oc2cc(C)oc(=O)c21` (stereo not given) was 1%; that for `COc1cccc(C(=O)Nc2cccc(C(=O)N3CCOCC3)c2)c1` was 2%.

As to `N/C(=N/O)c1nc(N2CCCC2)nc(N(c2ccccc2)c2ccccc2)n1`, the inhibition is 7%. For the molecule `CCOC(=O)Cn1c(CN(C)Cc2ccccc2)nc2c1c(=O)n(C)c(=O)n2C`, the inhibition was 5%. The value for `COC(=O)c1ccccc1NC1c2ccccc2C(=O)N1c1cccnc1` (stereo not given) was 0%; that for `O=C(NCCCN1CCN(CCCNC(=O)c2ccc(F)cc2)CC1)c1ccc(F)cc1` was 0%; that for `O=C1CC2CS(=O)(=O)CC2N1c1ccc(Oc2ccccc2)cc1` (stereo not given) was 0%.

On to `Cc1cc(C)c(C#N)c(SCc2ccc(C#N)cc2)n1`, for which the inhibition is 0%.

The inhibition is the change of the read-out against control, counted positive when it falls.
